Experimental data published in PubChem BioAssay AID1159580 (chemical genetic matrix, 2015).
The whole screen tested about 5,500 compounds, of which about 2,000 (36%) were called active. Another 18% or so got no clear call; they are omitted. Cut-off read from the data, not from the text of the source: active = normalized growth mostly below about 0.91 (no sharp cut-off); inconclusive = no clear call, values can overlap the other calls; inactive = mostly above about 0.92. The list shows a part of the results.

Assay: chemical genetic growth profiling, strain panel (AID 1159580);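 note: tested at 20 µM; growth read once vehicle control cultures reached saturation at 30 °C; 1 = growth at the plate median or of vehicle wells; lower values mean less growth of the strain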
Details: growth OD

Measured: normalized growth

CO[C@H]1C[C@H](O[C@H]2[C@H](C)[C@@H](OC3O[C@H](C)C[C@H](N(C)C)[C@H]3OC(C)=O)[C@@H](C)C[C@]3(CO3)C(=O)[C@H](C)[C@@H](OC(C)=O)[C@@H](C)[C@@H](C)OC(=O)[C@@H]2C)O[C@@H](C)[C@@H]1OC(C)=O (some centres undefined)
inactive: S. cerevisiae deletion strains, locus YKL009W, strain mrt4, stronger effect = lower value 0.977 | S. cerevisiae deletion strains, locus YKL068W, stronger effect = lower value 0.995 | S. cerevisiae deletion strains, locus YKL085W, strain MDH1 (second series), stronger effect = lower value 0.989 | S. cerevisiae deletion strains, locus YKL085W, strain MDH1, stronger effect = lower value 0.989 | S. cerevisiae deletion strains, locus YKL160W, strain elf1, stronger effect = lower value 0.984 | S. cerevisiae deletion strains, locus YKL190W, strain CNB1, stronger effect = lower value 1 | S. cerevisiae deletion strains, locus YKR001C, strain vps1, stronger effect = lower value 0.982 | S. cerevisiae deletion strains, locus YKR026C, strain gcn3, stronger effect = lower value 0.982 | S. cerevisiae deletion strains, locus YKR091W, strain srl3, stronger effect = lower value 0.997 | S. cerevisiae deletion strains, locus YLL001W, strain dnm1, stronger effect = lower value 1.01 | S. cerevisiae deletion strains, locus YLL026W, stronger effect = lower value 1 | S. cerevisiae deletion strains, locus YLL041C, strain sdh2, stronger effect = lower value 1 | S. cerevisiae deletion strains, locus YLR027C, strain aat2, stronger effect = lower value 0.984 | S. cerevisiae deletion strains, locus YLR039C, strain RIC1, stronger effect = lower value 1.02 | S. cerevisiae deletion strains, locus YLR058C, strain SHM2, stronger effect = lower value 1.01 | S. cerevisiae deletion strains, locus YLR102C, strain apc9, stronger effect = lower value 0.989 | S. cerevisiae deletion strains, locus YLR113W, strain HOG1, stronger effect = lower value 0.978 | S. cerevisiae deletion strains, locus YLR221C, strain rsa3, stronger effect = lower value 0.99 | S. cerevisiae deletion strains, locus YLR258W, strain gsy2, stronger effect = lower value 0.997 | S. cerevisiae deletion strains, locus YLR262C, strain YPT6 (second series), stronger effect = lower value 0.983 | S. cerevisiae deletion strains, locus YLR262C, strain YPT6, stronger effect = lower value 1.02 | S. cerevisiae deletion strains, locus YLR268W, strain sec22, stronger effect = lower value 0.987 | S. cerevisiae deletion strains, locus YLR320W, strain mms22, stronger effect = lower value 0.993 | S. cerevisiae deletion strains, locus YLR330W, strain CHS5, stronger effect = lower value 1 | S. cerevisiae deletion strains, locus YLR342W, strain FKS1 (second series), stronger effect = lower value 0.983 | S. cerevisiae deletion strains, locus YLR342W, strain FKS1, stronger effect = lower value 0.982 | S. cerevisiae deletion strains, locus YLR357W, strain rsc2, stronger effect = lower value 0.997 | S. cerevisiae deletion strains, locus YLR370C, strain arc18, stronger effect = lower value 0.993 | S. cerevisiae deletion strains, locus YLR371W, strain rom2, stronger effect = lower value 0.983 | S. cerevisiae deletion strains, locus YLR384C, strain iki3, stronger effect = lower value 0.995 | S. cerevisiae deletion strains, locus YLR418C, strain cdc73, stronger effect = lower value 0.961 | S. cerevisiae deletion strains, locus YML016C, strain PPZ1, stronger effect = lower value 1.01 | S. cerevisiae deletion strains, locus YML032C, strain rad52, stronger effect = lower value 0.991 | S. cerevisiae deletion strains, locus YML120C, strain ndi1, stronger effect = lower value 0.989 | S. cerevisiae deletion strains, locus YML124C, strain tub3, stronger effect = lower value 0.985 | S. cerevisiae deletion strains, locus YMR058W, strain fet3, stronger effect = lower value 1 | S. cerevisiae deletion strains, locus YMR078C, strain ctf18, stronger effect = lower value 1 | S. cerevisiae deletion strains, locus YMR125W, strain sto1, stronger effect = lower value 0.975 | S. cerevisiae deletion strains, locus YMR129W, stronger effect = lower value 0.998 | S. cerevisiae deletion strains, locus YMR205C, strain PFK2, stronger effect = lower value 1.01 | S. cerevisiae deletion strains, locus YMR223W, strain ubp8, stronger effect = lower value 0.992 | S. cerevisiae deletion strains, locus YMR231W, strain pep5, stronger effect = lower value 0.997 | S. cerevisiae deletion strains, locus YMR263W, strain SAP30, stronger effect = lower value 1 | S. cerevisiae deletion strains, locus YMR307W, strain GAS1, stronger effect = lower value 0.962 | S. cerevisiae deletion strains, locus YNL067W, strain RPL9B, stronger effect = lower value 1.01 | S. cerevisiae deletion strains, locus YNL071W, strain lat1, stronger effect = lower value 0.975 | S. cerevisiae deletion strains, locus YNL183C, strain NPR1, stronger effect = lower value 0.932 | S. cerevisiae deletion strains, locus YNL209W, strain ssb2, stronger effect = lower value 0.99 | S. cerevisiae deletion strains, locus YNL233W, strain BNI4, stronger effect = lower value 1.02 | S. cerevisiae deletion strains, locus YNL248C, strain rpa49, stronger effect = lower value 1.01 | S. cerevisiae deletion strains, locus YNL250W, strain rad50, stronger effect = lower value 1.01 | S. cerevisiae deletion strains, locus YNL271C, strain bni1, stronger effect = lower value 0.985 | S. cerevisiae deletion strains, locus YNL298W, strain CLA4, stronger effect = lower value 0.969 | S. cerevisiae deletion strains, locus YNL307C, strain MCK1, stronger effect = lower value 0.987 | S. cerevisiae deletion strains, locus YNL322C, strain KRE1 (second series), stronger effect = lower value 0.992 | S. cerevisiae deletion strains, locus YNL322C, strain KRE1, stronger effect = lower value 1 | S. cerevisiae deletion strains, locus YNR049C, strain mso1, stronger effect = lower value 1 | S. cerevisiae deletion strains, locus YNR052C, strain pop2, stronger effect = lower value 0.998 | S. cerevisiae deletion strains, locus YOL006C, strain TOP1, stronger effect = lower value 1 | S. cerevisiae deletion strains, locus YOL012C, strain htz1 0.913 | S. cerevisiae deletion strains, locus YOL147C, strain pex11, stronger effect = lower value 0.992 | S. cerevisiae deletion strains, locus YOR001W, strain rrp6, stronger effect = lower value 1 | S. cerevisiae deletion strains, locus YOR061W, strain CKA2, stronger effect = lower value 1.01 | S. cerevisiae deletion strains, locus YOR069W, strain VPS5, stronger effect = lower value 1.01 | S. cerevisiae deletion strains, locus YOR070C, strain gyp1, stronger effect = lower value 1.01 | S. cerevisiae deletion strains, locus YOR080W, strain dia2, stronger effect = lower value 1 | S. cerevisiae deletion strains, locus YOR083W, strain WHI5, stronger effect = lower value 0.988 | S. cerevisiae deletion strains, locus YOR106W, strain vam3, stronger effect = lower value 1 | S. cerevisiae deletion strains, locus YOR136W, strain idh2, stronger effect = lower value 0.988 | S. cerevisiae deletion strains, locus YOR144C, strain elg1, stronger effect = lower value 0.985 | S. cerevisiae deletion strains, locus YOR184W, strain ser1, stronger effect = lower value 0.982 | S. cerevisiae deletion strains, locus YOR231W, strain MKK1, stronger effect = lower value 0.955 | S. cerevisiae deletion strains, locus YOR265W, strain rbl2, stronger effect = lower value 0.997 | S. cerevisiae deletion strains, locus YOR270C, strain vph1, stronger effect = lower value 1.02 | S. cerevisiae deletion strains, locus YOR290C, strain snf2, stronger effect = lower value 0.996 | S. cerevisiae deletion strains, locus YOR316C, strain cot1, stronger effect = lower value 0.993 | S. cerevisiae deletion strains, locus YPL051W, strain arl3, stronger effect = lower value 0.992 | S. cerevisiae deletion strains, locus YPL055C, strain LGE1, stronger effect = lower value 1.02 | S. cerevisiae deletion strains, locus YPL078C, strain atp4, stronger effect = lower value 1.01 | S. cerevisiae deletion strains, locus YPL106C, strain sse1, stronger effect = lower value 0.996 | S. cerevisiae deletion strains, locus YPL240C, strain hsp82, stronger effect = lower value 1 | S. cerevisiae deletion strains, locus YPL241C, strain CIN2, stronger effect = lower value 1 | S. cerevisiae deletion strains, locus YPL256C, strain CLN2, stronger effect = lower value 0.959 | S. cerevisiae deletion strains, locus YPR119W, strain clb2, stronger effect = lower value 0.986 | S. cerevisiae deletion strains, locus YPR141C, strain kar3, stronger effect = lower value 0.984 | S. cerevisiae deletion strains, locus YPR163C, strain tif3, stronger effect = lower value 0.99 | S. cerevisiae deletion strains, locus YPR167C, strain met16, stronger effect = lower value 0.979 | S. cerevisiae deletion strains, strain wtn01, stronger effect = lower value 0.975 | S. cerevisiae strains, strain wild type, stronger effect = lower value 1
